Bioassay records (PubChem)
D1 potentiator = Potentiators of Human D1 Dopamine Receptor: qHTS. potentiation, % at 10 µM. D(1A) dopamine receptor (Homo sapiens), P21728. AID 504651, 2011. HEK293 TREx D1 cells, calcium flux, dopamine EC20 potentiation. 360,000 compounds, 0.036% hits; in the data active means potentiation above about 30%; further: 0% is about no effect
D3 ag = qHTS of D3 Dopamine Receptor Agonist: qHTS; D(3) dopamine receptor (Homo sapiens), P35462; D3R DiscoveRx beta-arrestin cells, luminescence, 90 min; max activation, %; 410,000 compounds, 0.58% hits; AID 652048, 2013; in the data active means max activation above about 30%; further: 0% is about no effect
Target sequence (P35462 whole entry, looked up): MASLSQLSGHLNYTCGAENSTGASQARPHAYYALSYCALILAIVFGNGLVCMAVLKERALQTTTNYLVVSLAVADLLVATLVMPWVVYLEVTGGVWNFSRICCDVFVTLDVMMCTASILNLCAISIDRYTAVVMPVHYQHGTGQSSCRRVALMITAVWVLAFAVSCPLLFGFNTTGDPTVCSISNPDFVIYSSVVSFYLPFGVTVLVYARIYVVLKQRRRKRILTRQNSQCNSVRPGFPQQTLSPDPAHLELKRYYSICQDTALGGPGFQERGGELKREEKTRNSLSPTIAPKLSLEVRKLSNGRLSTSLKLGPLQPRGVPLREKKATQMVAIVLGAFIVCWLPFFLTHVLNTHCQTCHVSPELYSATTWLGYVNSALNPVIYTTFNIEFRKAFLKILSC
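Cells at 1500/well, incubated overnight, then treated with pinned compounds (dopamine as control) for 90 min at 37 degrees C. DiscoveRx reagent added for 30 - 60 minutes at room temperature; luminescence read.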
D3 antag = qHTS of D3 Dopamine Receptor Antagonist: qHTS | D(3) dopamine receptor (Homo sapiens), P35462 | D3R cells, DiscoveRx beta-arrestin luminescence, antagonist mode; hits give low values | max response, negative = inhibition, % | 360,000 compounds, 2.5% hits | AID 652054, 2013; in the data active means max response below about -50%; inconclusive means no clear call, values can overlap the other calls; further: on the % scale 0 is the no-effect control and ±100 the full control effect
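Cells expressing the human receptor were seeded at 1500 cells/well, incubated overnight at 37 degrees C in 5% CO2, then exposed to library compounds with dopamine controls for 90 minutes at 37 degrees C before luminescent detection.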
D1 antagonist = Antagonist of Human D 1 Dopamine Receptor: qHTS | activity change, negative = inhibition, % at 10 µM | 360,000 compounds, 3.2% hits | AID 504652, 2011 | HEK293 TREx D1 cells, calcium flux, dopamine EC80; hits give low values; in the data active means activity change below about -30%; further: on the % scale 0 is the no-effect control and ±100 the full control effect
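Antagonism measured as reduced calcium response to an EC80 dopamine addition following 180 s compound pre-read; cells were inducible HEK293 Trex D1 plated overnight at 30 C, read kinetically at 1 cycle/sec.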
D1 ag = Allosteric Agonists of the Human D1 Dopamine Receptor: qHTS; activation, % at 2 µM; D(1A) dopamine receptor (Homo sapiens), P21728; 360,000 compounds, 1% hits; HEK293 T-REx D1 cells, calcium flux, agonist mode; in the data active means activation above about 30%; further: 0% is about no effect
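Inducible HEK293 T-REx D1 cells, force-coupled to calcium signalling, were plated at 4000 cells/well with tetracycline and held overnight at 30 C. After no-wash calcium dye loading, compound-evoked calcium rise over 180 s flagged agonists.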
Starred values were filed as active, the others as inactive; u = inconclusive; x = no result given; ! = a repeat was not active. The list is not random: actives were taken first. Their share in the collection is about 6%.

SMILES	D1 potentiator	D3 ag	D3 antag	D1 antagonist	D1 ag
COCc1cc(C)nc2sc3c(c12)NC(c1ccc(O)cc1)N(c1ccc(OC)cc1)C3=O (stereo unspecified)	9.8	1.6	x	-0.6	1.6
Cc1ccc(C(=O)N[C@@H](C)CN2C3=NC[C@H](C)N3C[C@H]2Cc2ccc(O)cc2)cc1Br	-9.2	x	x	-65.3*	4.4
CC(C)[C@H](Nc1ccc(S(=O)(=O)N2CCOCC2)cc1[N+](=O)[O-])C(=O)OCC(N)=O	-7.4	-3.1	-14.4	-74.0*	1.9
O=C(Nc1cccc(C(F)(F)F)c1)n1cc(-c2ccccn2)c(N2CCOCC2)n1	-7.0	0.2	11.8	-46.8*	23.9
COC(=O)[C@]12CCCCC=C1N(Cc1ccco1)C(=O)[C@H](CC(=O)NCCC(C)C)C2	x	-1.1	0.0	x	x
COc1ccc(Cl)cc1-c1n[nH]c(=S)o1	8.9	-5.3	-83.8*	8.6	0.1
O=[N+]([O-])c1cc(C(F)(F)F)ccc1Oc1cccnc1[N+](=O)[O-]	-9.2	-2.2	9.6	-81.4*	0.0
CCc1ccc(CNC(=O)c2cc3n(n2)CCCN(Cc2ccccc2)C3=O)cc1	-2.9	5.1	x	-46.6*	66.4*
Cc1ccc(C(=O)Nc2ccc3nc(SCC(=O)N4CCc5ccccc54)sc3c2)cc1	-1.4	-13.7	x	-5.0	4.3
O=c1[nH]c(SCc2ccc(Cl)cc2)nc2c1CCC2	1.8	1.8	54.3	4.0	0.9
O=C(NCCN1CCN(c2ccccc2)CC1)C1CCN(S(=O)(=O)N2CCOCC2)CC1	3.6	63.2*	-4.1	-10.6	1.7
COc1ccc(CN2CC(C(=O)NCCc3ccc(C)cc3)CC2=O)cc1 (stereo unspecified)	-1.6	-22.0	-16.0	-47.4*	0.4
COC(=O)c1ccc(CNC(=O)COC(=O)COc2ccc(OC)cc2)cc1	9.6	-1.5	9.3	-4.9	0.6
Cc1cccc(CN(C(=S)Nc2c(C)cccc2C)c2cccnc2)c1	-5.7	2.1	13.8	-32.7*	6.9
CC(C)c1nc(NCC2CCCO2)c(C#N)c2c1COC(C)(C)C2 (stereo unspecified)	-9.2	1.3	0.7	6.6	2.4
OC1CCCN(C(=S)NCc2ccccc2)C1 (stereo unspecified)	0.2	-1.6	-73.2*	x	-2.1
COc1ccc(S(=O)(=O)c2nnn(-c3ccc(C)c(Cl)c3)c2C)cc1	-4.5	-3.9	x	-20.8	30.7*
COc1ccc(CCN2C(=O)CN=C2Nc2ccc(F)cc2)cc1OC	2.3	-4.0	-11.6	-39.3*	-0.3
CCS(=O)(=O)N1CC(=O)N(c2cccc(Cl)c2C)C(C)(C(=O)NC2CCCCC2)C1 (stereo unspecified)	0.1	-7.2	x	-0.1	-1.4
COc1ccc(NC(=O)c2sc3nc(C)c(C(=O)Nc4ccc(C)cc4C)c(-c4ccccc4Cl)c3c2N)cc1	-0.7	13.5	x	-6.1	1.5
Nc1c(Cl)cc(C2=NCCn3nc4cc(C(F)(F)F)ccc4c32)cc1Cl	-5.2	18.5	9.0	4.1	5.8
Cc1ccc(N(Cc2cccs2)C(=O)c2ccccc2)cc1	-1.1	3.5	x	-34.4*	1.4
Cc1[nH]n(-c2ccccc2)c(=O)c1N=Nc1ccc2c(c1)OCO2	-8.9	9.5	16.1	-35.5*	0.7
O=C(Cc1ccccc1)Nc1ccnn1C1CCN(Cc2ccc(CO)o2)CC1	-2.5	-1.9	9.4	1.3	3.3
O=C(NCc1ccccc1F)c1cccc(NC(=O)N2CCSc3ncccc32)c1	-2.9	0.5	x	-12.2	-0.8
SMILES	D1 potentiator	D3 ag	D3 antag	D1 antagonist	D1 ag
Cc1cc(NC(=O)CS(=O)(=O)c2cn(Cc3ccc(F)cc3)c3ccccc23)no1	-2.9	0.1	19.9	-39.1*	5.5
COc1ccc(OCc2cc(C(=O)N3CCOCC3)no2)c(Cl)c1	-0.5	9.5	5.2	-9.3	4.8
Cc1cccc(Nc2c([N+](=O)[O-])c(=O)n(C)c3ccccc23)c1	-0.7	1.7	-0.5	5.1	0.4
Cc1ccc(CNC(=O)CN(c2cccc([N+](=O)[O-])c2)S(C)(=O)=O)cc1	-2.6	-0.7	10.4	-35.4*	-0.7
O=C(OCC(=O)N1CCN(c2ccccc2)CC1)c1cccc([N+](=O)[O-])c1	-2.3	-6.4	-24.7	-14.1	2.2
O=C(NCCCN1CCN(c2ccc(F)cc2)CC1)Nc1ccc(Cl)cc1	-2.5	-19.2	x	-77.4*	68.7*
CCOCC(=O)Nc1nnc(C2CCCCC2)s1	-6.7	-4.5	-7.9	-35.8*	-2.0
OC1(c2cccc(C(F)(F)F)c2)CCN(c2ncnc3c2[nH]c2ccc(F)cc23)CC1	-4.9	39.6*	-25.0	-6.7	2.3
CCOC(=O)c1ccc(Nc2cc(C)nc(C)c2C(=O)OCC)cc1	-1.3	-3.0	u	x	-1.0
O=C(COC(=O)C1CCC1)Nc1ncc(Cl)cc1Cl	-1.1	-8.0	-5.7	2.4	1.3
O=C(NCCc1ccc(C(F)(F)F)cc1)C1CCC(=O)N(CCCN2CCCC2=O)C1 (stereo unspecified)	-8.8	-0.2	1.5	-40.5*	-0.1
O=C(c1ccc(S(=O)(=O)NCC2CCCO2)cc1)N1CCc2ccccc21 (stereo unspecified)	-5.6	7.1	11.4	-51.1*	12.8
Oc1ccc(F)cc1-c1cc(-c2ccc3c(c2)OCCO3)n[nH]1	-5.8	-3.7	-52.8*	1.5	5.8
CCOC(=O)C1(CCc2ccccc2)CCN(C(=O)CN2C(=O)CSC2=O)CC1	2.4	5.4	9.8	-13.5	47.7*
COc1ccc(NS(=O)(=O)c2cc(C(=O)N3CCN(C/C=C/c4ccccc4)CC3)ccc2C)cc1	-8.4	49.4*	-8.5	0.5	8.2
COc1ccc(NC(=O)CCN2CCOCC2)c(OC)c1	6.5	-0.2	3.3	9.4	2.9
O=C(CN(Cc1ccccc1F)S(=O)(=O)c1ccc(Cl)cc1)NCCC1=CCCCC1	-9.7	7.9	19.0	-13.9	18.4
CC(O)(c1cccc(F)c1)c1nc(/C=C/c2ccccc2)cs1 (stereo unspecified)	x	-17.8	-87.9*	x	x
O=C(Nc1ccc(S(=O)(=O)NC2=NCCCCC2)cc1)c1ccc(Cl)c([N+](=O)[O-])c1	x	-1.2	-25.7	x	x
N#Cc1cccc(Nc2ncnc3c2cnn3-c2cccc(Cl)c2)c1	-3.8	2.4	x	-48.6*	0.5
O=[N+]([O-])c1ccc(N2N=C(c3ccccc3)CC2c2ccccc2O)cc1 (stereo unspecified)	-8.7	x	x	1.8	62.7*
CCCN(C(=O)CCOc1ccc(C(C)(C)C)cc1)c1c(N)n(Cc2ccccc2)c(=O)[nH]c1=O	-11.4	10.0	-1.8	-49.9*	2.9
CCOc1ccc(CNC(=O)C2CCCN(S(=O)(=O)N3CC(C)CC(C)C3)C2)cc1OC (stereo unspecified)	-5.1	-16.9	-7.8	-20.2	1.0
COc1cccc(C(=O)Nc2ccc3nc(SCC(=O)N4CCc5ccccc54)sc3c2)c1	-2.3	-0.1	x	-38.0*	8.0
Oc1ccccc1-c1cc(-c2ccc(F)cc2)n[nH]1	-3.4	2.2	3.3	-23.5	0.3
COc1ccc(-c2nn(C)c3sc(C(=O)Nc4cccc(F)c4)cc23)cc1OC	-6.2	-24.4	x	-0.4	6.9
N#C/C(=C/c1ccc(N2CCCCC2)cc1)c1cccc(F)c1	-0.8	-8.4	0.8	8.1	3.4
